From PubChem BioAssay AID1159580 (chemical genetic matrix, 2015)
Values joined by “and” are separate entries in the source; they are usually repeats but may differ in a detail not shown here. Identical values can stand only once. The campaign covered roughly 5,500 compounds. About 2,000 (36%) were called active. Roughly 18% stayed inconclusive and do not appear here. Cut-off read from the data, not from the text of the source: active = normalized growth mostly below about 0.91 (no sharp cut-off); inconclusive = no clear call, values can overlap the other calls; inactive = mostly above about 0.92. The list shows a part of the results.

Assay: chemical genetic growth profiling, strain panel (AID 1159580);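 note: tested at 20 µM; growth read once vehicle control cultures reached saturation at 30 °C; 1 = growth at the plate median or of vehicle wells; lower values mean less growth of the strain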
Details: S. cerevisiae deletion strains, growth OD

Measured: normalized growth

O=C1c2cccc(O)c2C(=O)c2c(O)cccc21
0.74 (active) and 0.875 (inactive): locus YHR030C, strain SLT2, stronger effect = lower value
active: locus YAL013W, strain DEP1, stronger effect = lower value 0.799 | locus YAL021C, strain ccr4, stronger effect = lower value 0.837 | locus YAL026C, strain drs2, stronger effect = lower value 0.823 | locus YBR009C, strain hhf1, stronger effect = lower value 0.821 | locus YBR021W, strain FUR4, stronger effect = lower value 1.18 [resistant] | locus YBR023C, strain chs3, stronger effect = lower value 0.909 | locus YBR229C, strain ROT2, stronger effect = lower value 0.898 | locus YBR231C, strain swc5, stronger effect = lower value 0.733 | locus YBR279W, strain paf1, stronger effect = lower value 0.905 | locus YCL016C, strain dcc1, stronger effect = lower value 0.77 | locus YCL029C, strain bik1, stronger effect = lower value 0.808 | locus YDL005C, strain med2, stronger effect = lower value 0.167 | locus YDL035C, strain GPR1, stronger effect = lower value 0.703 | locus YDL074C, strain BRE1, stronger effect = lower value 0.658 | locus YDL101C, strain DUN1, stronger effect = lower value 0.616 | locus YDL185W, strain tfp1, stronger effect = lower value 0.789 | locus YDL192W, strain arf1, stronger effect = lower value 0.628 | locus YDR069C, strain doa4, stronger effect = lower value 0.768 | locus YDR101C, strain arx1, stronger effect = lower value 0.745 | locus YDR137W, strain rgp1, stronger effect = lower value 0.268 | locus YDR150W, strain NUM1, stronger effect = lower value 0.861 | locus YDR159W, strain sac3, stronger effect = lower value 0.705 | locus YDR162C, strain NBP2, stronger effect = lower value 0.344 | locus YDR195W, strain ref2 1.22 [resistant] | locus YDR318W, strain mcm21, stronger effect = lower value 0.772 | locus YDR334W, strain swr1, stronger effect = lower value 0.831 | locus YDR335W, strain msn5, stronger effect = lower value 0.85 | locus YDR388W, stronger effect = lower value 0.728 | locus YDR392W, strain spt3, stronger effect = lower value 0.64 | locus YDR502C, strain sam2, stronger effect = lower value 0.673 | locus YEL003W, strain gim4, stronger effect = lower value 0.834 | locus YEL061C, strain CIN8, stronger effect = lower value 0.747 | locus YER015W, strain faa2, stronger effect = lower value 0.911 | locus YER016W, strain bim1, stronger effect = lower value 0.864 | locus YER110C, stronger effect = lower value 0.885 | locus YER155C, strain BEM2 (second series), stronger effect = lower value 0.806 | locus YER155C, strain BEM2, stronger effect = lower value 0.835 | locus YER167W, strain BCK2, stronger effect = lower value 0.77 | locus YFR010W, strain ubp6, stronger effect = lower value 0.862 | locus YGL078C, strain dbp3, stronger effect = lower value 0.874 | locus YGL086W, strain mad1, stronger effect = lower value 0.781 | locus YGL167C, strain pmr1, stronger effect = lower value 0.612 | locus YGL240W, strain doc1, stronger effect = lower value 0.886 | locus YGL248W, strain PDE1, stronger effect = lower value 0.685 | locus YGL253W, strain hxk2, stronger effect = lower value 0.79 | locus YGR078C, strain PAC10, stronger effect = lower value 0.669 | locus YGR135W, strain pre9, stronger effect = lower value 0.698 | locus YGR252W, strain gcn5, stronger effect = lower value 0.625 | locus YHR013C, strain ard1, stronger effect = lower value 0.701 | locus YHR027C, strain rpn1, stronger effect = lower value 0.81 | locus YHR079C, strain IRE1 (second series), stronger effect = lower value 0.915 | locus YHR129C, strain ARP1, stronger effect = lower value 0.777 | locus YHR142W, strain chs7, stronger effect = lower value 0.857 | locus YHR200W, strain rpn10, stronger effect = lower value 0.732 | locus YIL066C, strain RNR3, stronger effect = lower value 0.59 | locus YIL125W, strain kgd1, stronger effect = lower value 0.872 | locus YIR030C, strain dcg1, stronger effect = lower value 0.896 | locus YJL095W, strain BCK1 (second series), stronger effect = lower value 0.878 | locus YJL095W, strain BCK1, stronger effect = lower value 0.379 and 0.881 | locus YJL115W, strain asf1, stronger effect = lower value 0.819 | locus YJL164C, strain tpk1, stronger effect = lower value 0.833 | locus YJL166W, strain qcr8, stronger effect = lower value 0.812 | locus YJL168C, strain set2, stronger effect = lower value 0.927 | locus YJL187C, strain SWE1 (second series), stronger effect = lower value 0.611 | locus YJL187C, strain SWE1, stronger effect = lower value 0.914
inactive: locus YAL030W, strain snc1, stronger effect = lower value 0.935 | locus YBL061C, strain skt5, stronger effect = lower value 0.929 | locus YBR171W, strain sec66, stronger effect = lower value 0.939 | locus YCL011C, strain gbp2, stronger effect = lower value 0.928 | locus YCL061C, strain MRC1, stronger effect = lower value 0.928 | locus YCL069W, strain vba3, stronger effect = lower value 0.951 | locus YCR088W, strain abp1, stronger effect = lower value 0.97 | locus YDL040C, strain nat1, stronger effect = lower value 0.952 | locus YDR001C, strain nth1, stronger effect = lower value 0.977 | locus YDR297W, strain sur2, stronger effect = lower value 0.949 | locus YEL037C, strain rad23, stronger effect = lower value 0.936 | locus YEL061C, strain CIN8 (second series), stronger effect = lower value 0.957 | locus YER111C, strain swi4, stronger effect = lower value 0.956 | locus YGL173C, strain kem1, stronger effect = lower value 0.947 | locus YGL227W, strain vid30, stronger effect = lower value 0.994 | locus YHR079C, strain IRE1, stronger effect = lower value 0.899 | locus YHR094C, strain hxt1, stronger effect = lower value 0.95 | locus YIL073C, strain SPO22, stronger effect = lower value 0.764 | locus YJL092W, strain hpr5, stronger effect = lower value 0.946 | locus YJL129C, strain trk1, stronger effect = lower value 1.02 | locus YJL134W, strain LCB3, stronger effect = lower value 0.951 | locus YJL154C, strain vps35, stronger effect = lower value 0.955
